High-throughput results from PubChem BioAssay.
In the library only some 6.9% were active in any assay of this set; here they are far more common.
Mdm2-MdmX inh = human Mdm2/MdmX binding inhibition. O15151+Q00987. SaOS-2 split-luciferase Mdm2/MdmX complementation, luminescence. inhibition, % at 8 µM. 330,000 tested, 3% active. AID 485346;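 active means inhibition of at least 50% at 8 µM in the primary screen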
SKKanGAS inh = inhibitors of SKKanGAS S. pyogenes growth in kanamycin (SK-promoter or general growth effect). 300,000 tested, 1.3% active. AID 1662. BacTiter-Glo, 6 h. inhibition, % at 7.5 µM;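 active means mean replicate score, as percent of positive control median, at least 50; inconclusive means mean below 50 but one replicate at or above 50; inactive means mean and every replicate below 50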;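 further: strain carries kanamycin resistance gene driven by streptokinase promoter and grows in 40 µg/ml kanamycin; loss of luminescence reflects streptokinase promoter inhibition or plain growth inhibition; 0% = median of DMSO wells and 100% = positive control at its reference dose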
Beta cell apopt = blocks beta cell apoptosis; INS-1E cytokine-induced death, ATP luminescence, 48 h; percent of positive-control rescue, neutral wells zero; protection from apoptosis, % (no concentration beside the values); 300,000 tested, 0.8% active;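 active means Every replicate reaches about 75%, or at least half do and their mean reaches it too, limit read from the data; inconclusive means At least half of replicates reach the limit but their mean does not; inactive means Under half of replicates reach the limit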;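 further: 0% = cytokine-treated negative control wells and 100% = positive control rescue; higher means more ATP so stronger rescue from cytokine killing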
CSC inhib = blocks cancer stem cells; cancer stem cell-like cells viability, luminescence; inhibition, % at 7.5 µM; 300,000 tested, 1.1% active; AID 2717; in the data active means inhibition above about 75%; inconclusive means no clear call, values can overlap the other calls; tested in HMLE shEcad cells
MPTP inh = permeability transition pore inhibition | AID 602449 | inhibition, % at 10 µM | isolated mouse mitochondria, Ca2+ swelling absorbance, 30 min | 360,000 tested, 1.4% active;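 active means inhibition of 50% or more, scaled per plate between neutral and stimulator controls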;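 further: 0% = DMSO wells given calcium and 100% = 1 mM EGTA wells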
NR3A LBD binder = modulators (binders) of human NR3A ligand-binding domain | NR3A LBD differential scanning fluorimetry, Tm shift; 0% = protein alone, 100% = glycine-bound protein | Tm shift relative to glycine control, % at 25 µM | 340,000 tested, 2.5% active;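 active means melting temperature shift of at least 10% of the positive control shift, at one fixed dose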
* = called active by the depositor; ? = inconclusive; / = no result given.

SMILES	Mdm2-MdmX inh	SKKanGAS inh	Beta cell apopt	CSC inhib	MPTP inh	NR3A LBD binder
CCO[C@@H]1OC(C(=O)N2CCN(Cc3ccccc3)CC2)=C[C@H](c2cn(C(C)=O)c3ccccc23)[C@H]1CCCO	13.4	3.5	0.1	8.7	0.9	11.5*
CC(=O)NC1C(=O)N(CCN2CCOCC2)c2ccc(Br)cc21 (configuration not stated)	-2.2	0.4	0.4	-3.4	-0.6	17.9*
Cc1ccc(C(=O)Nc2ccc(S(=O)(=O)N3CCOCC3)cc2)cc1Br	19.8	-1.8	5.0	1.8	12.1	33.6*
COc1c(/C=N/Nc2nc(N3CCCCC3)nc(N3CCCCC3)n2)cccc1[N+](=O)[O-]	15.0	34.9	29.1	-9.9	3.2	-1.7
O=C(Nc1cccc2ncccc12)c1cccc(F)c1	7.6	-0.4	-15.2	-8.6	-3.0	-1.4
O=C(NNC(=S)NC(=O)c1ccc(Br)cc1)c1cccc([N+](=O)[O-])c1	9.2	102.3*	0.6	6.4	6.0	-2.7
COc1ccc(N(CC(=O)N2CCc3ccccc3C2)S(C)(=O)=O)cc1Cl	-11.5	-9.0	/	-1.7	1.3	-1.0
CCCCCCSc1cccc(-c2nc3ccc(Cl)cn3c2NCCCC)c1	/	/	/	/	-1.0	-4.8
O=C(CC1Nc2ccccc2NC1=O)NCCCN1CCCCCC1 (configuration not stated)	12.3	0.6	4.3	2.6	-4.8	-2.1
Nc1cc(N)nc(SCC(=O)Nc2cc(S(=O)(=O)N3CCOCC3)ccc2Cl)n1	23.4	0.2	-0.9	-0.8	-0.4	-0.3
C/C(=N\NC(=O)c1c[nH]c2ccccc12)c1ccc2c(c1)OCO2	-51.7	-5.3	-1.0	8.7	3.1	6.9
O=C(Nc1cccc2ncccc12)c1ccc(F)cc1	-8.6	-11.6	-2.9	-5.7	1.1	11.6*
CC(=O)c1cccc(N/C=C\C(=O)c2ccc(C)cc2)c1	/	-6.1	-9.1	-0.7	1.4	-7.9
O=C1CC(N(CCc2ccccc2)C(=S)Nc2ccccc2)C(=O)N1c1ccccc1 (configuration not stated)	30.0	20.8	3.8	78.6*	-24.3	16.8*
O=C(N/N=C\c1ccc(-c2cccc(Cl)c2)o1)C(=O)NC1CCCC1	23.3	-14.0	2.4	-2.5	4.1	23.9*
Cc1ccc(-c2cc(C(=O)Nc3ccc(S(=O)(=O)Nc4ncccn4)cc3)c3ccccc3n2)cc1	15.8	26.6	0.2	-24.9	-0.1	-3.5
CCCOc1ccc(C2C(C(=O)c3cc4ccccc4o3)=C(O)C(=O)N2c2cc(C)on2)cc1 (configuration not stated)	27.3	-8.4	7.7	-3.6	34.7	-6.7
Cc1cc(C)cc(NS(=O)(=O)c2ccc3c(c2)c(=O)n(C)c(=O)n3C)c1	38.9	3.8	7.8	101.5*	1.2	-9.7
CCN(c1ccccc1)S(=O)(=O)c1cccc(C(=O)NCC(c2ccco2)N2CCCCC2)c1 (configuration not stated)	/	/	/	/	1.3	0.1
O=C(CN(c1ccc(Cl)cc1)S(=O)(=O)c1ccc(Cl)c([N+](=O)[O-])c1)NCCc1ccc(F)cc1	9.1	-6.1	2.6	81.8*	37.2	1.4
COC(=O)c1cc(CNC(=O)c2sccc2-c2ccccc2)ccc1OC	19.8	-0.3	-6.4	-6.9	-1.3	0.3
Nc1nc(=S)[nH]c2c1C1(CCCC1)Cc1ccccc1-2	17.9	2.6	-8.3	-7.6	0.6	-0.6
Cc1ccc(S(=O)(=O)N(C)CC(=O)NCCCn2nc(C)cc2C)cc1	20.0	/	2.4	-16.9	-0.6	13.0*
Cc1ccc(CN(c2ccc(C(=O)N3CCCC3)cc2)S(C)(=O)=O)cc1	21.4	67.0*	-18.2	2.7	-1.3	0.5
CC(=O)Nc1ccc(NC(=O)CSc2nnc(NC(=O)c3ccc(Br)o3)s2)cc1	20.5	73.0*	16.7	28.3	-0.8	15.9*
SMILES	Mdm2-MdmX inh	SKKanGAS inh	Beta cell apopt	CSC inhib	MPTP inh	NR3A LBD binder
O=C(Nc1ccccc1)c1oc2ccccc2c1NC(=O)C1CC1	-8.4	-6.6	-0.7	-5.4	2.8	13.3*
CC(=O)Nc1ccc(C(=O)OCC(=O)N2CCC(Cc3ccccc3)CC2)cc1	-12.3	/	-1.2	-14.2	-2.9	-2.3
O=C(Oc1ccc(Cl)c2cccnc12)c1cccc([N+](=O)[O-])c1	-0.7	26.9	2.1	107.8*	-0.8	-1.5
O=C(NNc1ccc(C(F)(F)F)cc1[N+](=O)[O-])c1ccc(NS(=O)(=O)c2ccc(F)cc2)cc1	/	20.6	3.9	50.7	-17.1	22.2*
Cc1cc(NC(=O)c2cc(-c3ccncc3)nc3ccccc23)ccc1Br	44.0	/	10.9	86.2*	1.5	8.6
CCCc1cc(C(=O)Cc2ccc(F)cc2)c(O)cc1O	35.8	34.7	4.0	81.9*	17.8	8.9
CC1(C)Oc2cc3oc(=O)ccc3c3c2C2C1CCC(C)(O3)C2O (configuration not stated)	/	/	/	/	0.4	/
COc1ccc(C(=O)c2sc3nc(-c4ccccc4)ccc3c2N)cc1	-10.7	/	-1.6	40.8	3.8	17.6*
CCOC(=O)n1cnc2nc(N)nc(SC)c21	/	/	/	/	0.5	-4.1
COc1ccc(C(=O)Nc2ccc(NC(=O)c3cccs3)cc2)cc1[N+](=O)[O-]	17.6	6.5	-9.1	-5.3	-0.9	23.8*
O=c1ccn([C@@H]2O[C@H](CNS(=O)(=O)C3CC3)[C@@H](O)[C@H]2O)c(=O)[nH]1	/	/	/	/	-1.2	14.0*
Cc1noc(C)c1COC(=O)[C@@H](NC(=O)c1ccccc1)C(C)C	2.8	-2.1	-0.1	-2.9	-2.4	0.8
Cc1cccc(Oc2coc3cc(O)ccc3c2=O)c1	-48.0	0.1	-6.0	4.8	-0.4	-0.5
O=C(Nc1ccc(-c2nc3ccccc3[nH]2)cc1)c1ccccc1NS(=O)(=O)c1ccc(F)cc1	-2.0	39.8	2.3	-14.2	50.0	30.4*
COCCNC(=O)C1(C)CCCN(Cc2ccc(-c3ccccc3)o2)C1 (configuration not stated)	/	/	/	/	-0.2	/
O=C(C1CC(=O)N(c2ccccc2)C1)N1CCN(c2ccc(F)cc2)CC1 (configuration not stated)	-17.3	2.8	-5.3	12.6	0.8	6.7
Cc1[nH]c2ccc(C(=O)OCC(=O)Nc3cccc(S(N)(=O)=O)c3)cc2c1C	-24.5	/	-3.0	-7.4	-0.4	-3.0
O=C(NC1CCN(Cc2ccccc2)C1)c1cc(COc2ccc(F)cc2F)on1 (configuration not stated)	11.0	-1.8	20.3	-6.2	-0.5	0.3
O=C(CCC(=O)N1CCN(c2ccc(O)cc2)CC1)c1cccs1	-35.6	-2.0	7.4	22.5	1.3	1.9
BrC(/C=N/N1CCN(Cc2ccccc2)CC1)=C/c1ccccc1	-15.6	19.9	-1.7	19.9	-1.3	2.9
Cc1ccc(NS(=O)(=O)c2ccc(NC(=O)c3cccs3)cc2)c(C)c1	19.0	35.9	12.1	8.0	7.1	29.3*
N#CCCn1nc(-c2ccc(Cl)cc2)cc1Nc1ccccc1NC(=O)C(F)(F)F	24.0	-9.1	-1.8	3.1	2.7	1.3
N#C/C(=C/c1ccc(O)c(O)c1)c1nc2ccccc2[nH]1	-3.0	7.4	5.3	39.6	5.4	19.1*
Cc1onc(-c2ccccc2)c1C(=O)NCc1ccc(F)cc1	15.6	-1.6	/	-8.5	3.3	11.0*
